Common to all, as to type: functional
The subject of assay [1] is Plasmodium falciparum. Kind of assay: GSK_TCMDC: Inhibition of Plasmodium falciparum 3D7 in whole red blood cells, using parasite LDH activity as an index of growth. Test compounds present at 2uM.
The test system of assay [2] is Plasmodium falciparum. Briefly: GSK_TCMDC: Inhibition of Plasmodium falciparum Dd2 in whole red blood cells, using parasite LDH activity as an index of growth. Test compounds present at 2uM.
The test system of assay [3] is HepG2. Briefly: GSK_TCMDC: Percent inhibition of human HepG2 cell line. Test compounds present at 10uM.

As for `Cn1ccnc1Sc1ncccc1[N+](=O)[O-]`, the Inhibition (in general, the share of the control response that was lost under treatment) is on record as 96% in assay [1], 2% in assay [2] and 0% in assay [3].

On to `Cc1cc(F)ccc1C1CCN(CCCCNC(=O)c2ccc(NC(=O)c3ccc(Cl)cc3)cc2)CC1`, for which the Inhibition in assay [1] is 100%; in assay [2], 79%; in assay [3], 19%.

Turning to `COc1cc(C2NCC3(CCOCC3)c3cc4c(cc32)OCCO4)cc(OC)c1OC.Cl` (configuration not stated), the values for the Inhibition in assay [1], in assay [2] and in assay [3] were 95%, 2% and 24%, respectively.

For the compound `COc1cccc(-c2csc(C(=O)NCC3CCN(Cc4ccc(C(C)(C)C)cc4)C3)c2)c1.O=C(O)C(F)(F)F` (configuration not stated), the Inhibition in assay [1] was 95%; in assay [2] it was 10%; in assay [3], 30%.

Take `COC(=O)c1ccc(C(=O)NCCCCN2CCC(c3ccc4c(c3OC)CCCC4)CC2)cc1-c1ccc(C(F)(F)F)cc1`: the Inhibition worked out at 93% in assay [1], 19% in assay [2] and 24% in assay [3].

`COCCOc1nc(N)nc2ncc(Cc3cc(OC)ccc3OC)c(C)c12`: the figures for the Inhibition in assay [1], in assay [2] and in assay [3] were 96%, 0% and 61%, respectively.

As to `O=C(NC1CCN(CCN2CCC(c3ccccc3C(F)(F)F)CC2)CC1)c1ccc(-c2ccc(Cl)cc2)cc1`, the Inhibition in assay [1] was 100%; in assay [2], 68%; in assay [3], 39%.

Take `CC(C)(C)OC(=O)Nc1cccc(-c2csc(NC(=N)N)n2)c1`: the Inhibition in assay [1] came to 97%; in assay [2], 83%; in assay [3], 4%.

Turning to `CC(Cc1ccc(OCc2ccccc2)cc1)Nc1nc(O)c2ccccc2n1.Cl` (configuration not stated), the Inhibition turned out to be 98% in assay [1], 96% in assay [2] and 2% in assay [3].

For the compound `O=C(O)C(F)(F)F.c1ccc(CCNCc2cccc(-c3ccc(CNc4ccc5ncccc5c4)cc3)c2)cc1`, the Inhibition is 93% in assay [1], 27% in assay [2] and 43% in assay [3].

Consider `Cc1cc(N/N=C/c2cccc([N+](=O)[O-])c2)c2cc(F)ccc2n1`, for which the Inhibition in assay [1] was determined as 100%; in assay [2] it was 99%; in assay [3], 3%.

In the case of `Cc1ccc(Nc2nccc(Nc3ccc4c(C)n[nH]c4c3)n2)cc1F.Cl`, the Inhibition in assay [1] stood at 95%; in assay [2] it was 1%; in assay [3], 6%.

Regarding `O=C(Nc1cccc(-c2csc(-c3ccccc3)n2)c1)c1cccs1`, the Inhibition in assay [1] is 89%; in assay [2], 71%; in assay [3], 0%.

Turning to `CN(CCCCCNC(=O)/C=C/c1ccc(Cl)c(Cl)c1)CCCCc1c[nH]c2ccccc12`, the Inhibition in assay [1] is on record as 90%; in assay [2], 15%; in assay [3], 17%.

Turning to `COc1ccc(Nc2ncc3c(-c4cccc(NC(=O)CC(C)C)c4)c[nH]c3n2)cc1OC`, the figures for the Inhibition in assay [1], in assay [2] and in assay [3] were 100%, 71% and 37%, respectively.

For `CCN(CC)CCCNc1cc[n+]([O-])c2cc3ccccc3cc12`, the Inhibition in assay [1] is reported as 100%; in assay [2] it was 3%; in assay [3] it was 13%.

In the case of `Cc1ccc(NC(=O)c2cc(Br)cc(N3CCC(N(C)C)CC3)c2)cc1F.O=C(O)C(F)(F)F`, the Inhibition in assay [1] came to 100%; in assay [2] it was 80%; in assay [3] it was 23%.

Take `CN(CCN1CCC(c2c[nH]c3ccccc23)CC1)c1ccc(-c2nc3cc(Cl)c(Cl)cc3[nH]2)cc1`: the Inhibition in assay [1] turned out to be 100%; in assay [2], 100%; in assay [3], 22%.

Consider `O=C(O)C(F)(F)F.O=S(=O)(NCCN1CCCC1)c1ccc(-c2ccc(CNCc3ccc(F)cc3)cc2)s1`, for which the Inhibition was 100% in assay [1], 44% in assay [2] and 42% in assay [3].

As to `Fc1ccc2cc(C=Cc3ccncc3)[nH]c2c1`, the Inhibition is reported as 100% in assay [1], 89% in assay [2] and 0% in assay [3].

For `Cl.Nc1ccc(-c2cc(Cl)cc(Cl)c2)cc1-c1cc2ccccc2[nH]1`, the Inhibition in assay [1] is listed as 100%; in assay [2], 97%; in assay [3], 0%.

As for `CC1CCCC(C)N1C[C@@H](O)CNS(=O)(=O)c1cccc(C(F)(F)F)c1.Cl` (some centres not stated), the Inhibition in assay [1] was found to be 99%; in assay [2], 2%; in assay [3] it was 4%.

For `CCN(CC)Cc1ccc2c(=O)cc(CCc3cccc(F)c3F)n(CC(=O)N(Cc3ccc(-c4ccc(C(F)(F)F)cc4)cc3)C(C)C)c2c1.O=C(O)C(O)C(O)C(=O)O`, the values for the Inhibition in assay [1], in assay [2] and in assay [3] were 100%, 63% and 82%, respectively.

With `CCCN1CCC(c2c[nH]c3ccc(NC(=O)Nc4cccc(Cl)c4Cl)cc23)CC1`, the Inhibition was found to be 100% in assay [1], 17% in assay [2] and 30% in assay [3].

As to `CC(=O)Nc1cccc(C(=O)Nc2ccc(-c3cccc(-c4nc5cc(C(F)(F)F)ccc5[nH]4)c3)cc2)c1`, the Inhibition is recorded as 100% in assay [1], 85% in assay [2] and 81% in assay [3].

Take `Cc1ccccc1C1CCN(c2ccc(C(=O)Nc3ccccc3)cn2)CC1.O=C(O)C(F)(F)F`: the Inhibition in assay [1] is 95%; in assay [2] it was 94%; in assay [3] it was 53%.

In the case of `COc1ccc(NC(=O)[C@H](Cc2ccccc2)Nc2nc(NCCN3CCCC3)ncc2C)cc1.O=C(O)C(F)(F)F`, the Inhibition in assay [1] is recorded as 89%; in assay [2] it was 9%; in assay [3], 26%.

As to `Fc1ccc2c(NN=CC=Cc3ccccc3)ccnc2c1`, the Inhibition in assay [1] amounted to 100%; in assay [2] it was 98%; in assay [3] it was 0%.

On to `COc1cccc(NC(=O)Nc2cc(-c3ccc4[nH]ncc4c3)cc3c2CNC3=O)c1`, for which the Inhibition was 98% in assay [1], 100% in assay [2] and 3% in assay [3].

Source of the values: ChEMBL document CHEMBL1157539, “Thousands of chemical starting points for antimalarial lead identification” (Nature, 2010).
